HT1080 IDH1KD tx – kills HT-1080 cells with IDH1 knockdown; HT-1080 IDH1 knockdown viability, ATP luminescence, 48 h; Potency, µM (titrated, usually from 46.1 µM), usual class: cytotoxic; 2% of 360,000 active
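Assay cells: HT-1080 with IDH1 knockdown, 750 per well, RPMI/5% FBS. Exposure: 48 h at 37 °C following 2 h pre-incubation. Read: CellTiter-Glo luminescence; fitted concentration-response, curve class assigned.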
TDP1 cell CPT – DT40-hTDP1 cell growth loss with CPT; 12% of 420,000 active; chicken DT40 Tdp1-/-;hTDP1 cells + 20 nM CPT, ATP luminescence, 48 h; Potency, µM (top dose mostly 46.2 µM), most hits filed as inhibitors; AID 686979; further: nearly all actives have a fitted effect of over 55% in size
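Cell growth measured by CellTiter-Glo luminescence after a minimum 48 h, 37 C compound exposure with 20 nM CPT in Tdp1-knockout DT40 cells stably expressing hTDP1, seeded 400/well; qHTS titration format.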
IL-1B inflam inh – inflammasome signaling inhibition, IL-1 beta readout; THP-1 LPS/ATP IL-1B secretion, AlphaLISA, 16 h; stronger effect = lower value; activity change, % at 57.5 µM; 4.7% of 360,000 active; in the data active means activity change below about -50%; inconclusive means mostly about -30% to -49%
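Secreted IL-1B measured by AlphaLISA bead assay after 16 h compound exposure of THP-1 cells; compounds (final up to 57.5 uM) added 1 h before LPS (250 ng/mL) and ATP (1.25 mM) stimulation; lower signal means less secretion.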
uPA surface inh – inhibitors of cell surface uPA generation. cell surface uPA generation assay, qHTS. 0.31% of 330,000 active. Potency, µM (series often up to 38.3 µM), hits mostly inhibitors; active means well fitted inhibition curve with a large enough effect; inconclusive means small, poorly fitted or top-dose-only effect; inactive means no such curve, though single readings can be large or run the other way; tested in mouse RAW 264.7 cells; further: nearly all actives have a fitted effect of over 55% in size
DT40 TDP1 no CPT – qHTS for Inhibitors of human tyrosyl-DNA phosphodiesterase 1 (TDP1): qHTS in cells in absence of CPT. DT40 Tdp1-/- hTDP1 cells, no CPT, ATP luminescence, 48 h. Potency, µM (series often up to 46.2 µM), hits mostly inhibitors. 15% of 420,000 active; further: nearly all actives have a fitted effect of over 55% in size
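Compound effects on proliferation are scored in DT40 Tdp1-/-;hTDP1 cells in the absence of CPT. ATP levels (CellTiter-Glo luminescence) are recorded after a ≥48 hr, 37 °C incubation.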
HT1080-NT tox – kills 2HG-producing HT-1080-NT fibrosarcoma cells | HT-1080-NT fibrosarcoma viability, CellTiter-Glo ATP luminescence, 48 h | Potency, µM (doses to about 46.1 µM), usual class: cytotoxic | 1.6% of 360,000 active;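 further: NT is the 2HG producing partner of a matched IDH1 knockdown line; nearly all actives have a fitted effect of over 55% in size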
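A 48-hour cytotoxicity screen used HT-1080-NT cells plated 2 hours before compound delivery. ATP-based CellTiter-Glo luminescence measured viability, normalized to DMSO and no-cell controls.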
Numbers stand for hits; . = inactive; ? = inconclusive; / = no result shown; [ ] = dose if it differs, or a comment. The list is not random: actives were taken first. Their share in the collection is about 19%. Unless noted, the call rests on the fitted dose curve; in most records, active means well fitted curve in the direction sought with a large enough effect; inconclusive means small, poorly fitted or top-dose-only effect, or another doubt; inactive means no such curve, though single readings can be large; an effect the other way counts as inactive or inconclusive.

SMILES | HT1080 IDH1KD tx | TDP1 cell CPT | IL-1B inflam inh | uPA surface inh | DT40 TDP1 no CPT | HT1080-NT tox
CN(CC(=O)Nc1ccc(Cl)c(C(F)(F)F)c1)C(=O)c1ccccc1SCC(=O)N1CCCC1 | . | 18µM | . | . | ? | .
CC1CCC(NC(=O)c2ccc3c(c2)N(Cc2ccccc2)C(=O)c2ccccc2S3(=O)=O)CC1 (stereo not drawn) | / | ? | / | / | . | /
Cc1ccccc1NC(=O)Cn1nc(-c2ccccc2)nc(Cc2ccccc2)c1=O | / | . | / | / | . | /
COc1ccc(Cl)cc1NC(=O)CSc1cn(CC(=O)N2CCCCC2)c2ccccc12 | / | 20.6µM | / | / | 20.6µM | /
Cc1nc2ccccc2n1Cc1ccccc1Br | ? | ? | . | . | ? | .
Cc1ccc(N(Cc2cccs2)C(=O)COc2cccc(C)c2)cc1 | / | ? | / | / | 23µM | /
Cc1ccc(-c2csc3nc[nH]c(=S)c23)cc1 | ? | 3.3µM | . | . | 5.2µM | ?
CCOc1ccc(S(=O)(=O)Nc2ccccn2)c2ccccc12 | . | . | . | . | . | .
COc1ccc(NC(=O)Cn2ncc3c([nH]c4ccccc43)c2=O)cc1Cl | / | . | / | / | ? | /
CC(=O)Nc1ccc(Nc2ncnc3c2cnn3C)cc1 | / | 16µM | / | / | ? | /
CCNc1ccc(Br)cc(C(=O)/C=C/c2ccccc2Cl)c1=O | 12.6µM | 9.2µM | -104.3 | / | 10.3µM | ?
O=[N+]([O-])c1ccccc1NS(=O)(=O)c1ccccc1 | . | . | . | / | . | .
COc1ccc(N2C(=O)CSC23C(=O)N(CC(=O)Nc2ccccc2F)c2ccccc23)cc1 (stereo not drawn) | / | . | / | / | . | /
O=C(CCC1CCCC1)NCCS(=O)(=O)N1CCN(c2ccccc2F)CC1 | . | ? | . | . | 14.6µM | .
COc1cccc(N/C=C/C(=O)c2ccc(C)cc2)c1 | . | . | . | 8.9µM | . | .
CCOc1ccccc1-c1nc(Cn2c(=O)cc(C)c3c(C)nn(-c4ccccc4)c32)c(C)o1 | / | . | / | / | . | /
CN(C)P(=O)(Nc1cccc2ccccc12)Nc1cccc2ccccc12 | . | 8.2µM | . | . | 9.2µM | .
COc1ccc2cc(C(=O)NCc3ccc4c(c3)CCN4C(=O)c3ccccc3)[nH]c2c1 | / | . | / | / | . | /
CCOC(=O)C1=C(C)NC(SC)=NC1c1ccc(OC)cc1 (stereo not drawn) | . | . | -50.4 | . | . | .
CCCCC/C=C\C[C@@H](O)/C=C/C=C/C=C\[C@@H](O)CCCC(=O)O | / | .[0.628 µM] | / | / | .[0.628 µM] | /
COc1ccccc1N=NNc1ccccc1OC | . | ? | . | / | ? | .
NC(=O)[C@@H]1CC2(CC(c3cccc(NC(=O)CC(c4ccccc4)c4ccccc4)c3)=NO2)CN1C(=O)COc1ccc(Cl)cc1 (stereo partly drawn) | . | 18.4µM | ? | . | ? | .
O=C(Nc1cccc(NC(=O)c2ccccc2Cl)c1)c1ccc([N+](=O)[O-])o1 | 9.2µM | 8.2µM | -106.2 | . | 5.8µM | ?
Nc1nc(SCC(=O)O)c2[nH]cnc2n1 | / | . | / | / | . | /
O=c1c2ccccc2cnn1Cc1ccc(Cl)c(Cl)c1 | . | . | . | . | ? | .
SMILES | HT1080 IDH1KD tx | TDP1 cell CPT | IL-1B inflam inh | uPA surface inh | DT40 TDP1 no CPT | HT1080-NT tox
O=C(NCc1cccs1)c1cc2c(s1)-c1ccccc1OC2 | . | . | ? | . | ? | .
Nc1nnc(CC(=O)N/N=C/c2ccc(-c3ccc(F)cc3)o2)s1 | . | . | -51 | . | . | .
CCCCOCCCNC(=O)C[C@@H]1C[C@@]2(C(=O)OC)CCCCC=C2N(Cc2ccc(Cl)cc2Cl)C1=O | ? | ? | -59 | / | ? | ?
COCc1c(C(=O)N2CCN(C3CCCC3)CC2)cnn1-c1ncc2c(n1)-c1ccccc1CCC2 | / | .[9.04 µM] | / | / | . | /
Cc1ccc(N2CCN(C(=O)N3CCCC3)CC2)cc1C | . | 20.6µM | . | . | . | .
CCN(CC(=O)Nc1c(C(=O)OC)[nH]c2ccc(Cl)cc12)c1ccc2c(c1)OCO2 | . | ? | . | . | 26µM | .
Cc1ccc(C)c(NC(=O)C(C)n2c(=O)cc(C(F)(F)F)c3c(C)nn(C)c32)c1 (stereo not drawn) | / | . | / | / | . | /
NC(CCc1ccccc1)c1csc(NC(=O)Nc2cccc(C(F)(F)F)c2)n1 (stereo not drawn) | 21µM | ? | -57 | / | 21µM | 16µM
CN(C)S(=O)(=O)c1ccc(C(=O)Nc2ccc(-n3nncc3-c3ccccc3)cc2)cc1 | / | 20.6µM | / | / | 14.6µM | /
Cn1nc(C(=O)NC2CCCCC2)c2c1-c1ccccc1SC2 | . | 25.9µM | . | . | ? | .
COc1cccc2cc(C(=O)C3=C(O)C(=O)N(Cc4ccco4)C3c3cccnc3)oc12 (stereo not drawn) | . | ? | . | . | 23.1µM | .
COc1ccc(Nc2ncc3c(n2)CCN(Cc2cccc(F)c2F)C3)c(OC)c1 | / | 26µM | / | / | 21µM | /
Cc1ccc2c(c1)C(c1ccc(F)cc1)N(C(=O)COc1ccc(Cl)cc1Cl)CC(=O)N2 (stereo not drawn) | / | 21µM | / | / | ? | /
Cc1cccc(NC(=O)c2sc3nc(-c4cc5ccc(O)cc5oc4=O)[nH]c(=O)c3c2C)c1 | / | 21µM | / | / | 21µM | /
COc1cc2c(cc1OC)C(Cc1ccc(O)cc1)N(C)CC2 (stereo not drawn) | . | . | . | . | . | .
COc1cccc(CNC(=O)[C@@H]2CCCN2C(=O)[C@H]2CCCCN2C(=O)c2ccc(Cl)cc2)c1 | . | ? | . | / | ? | .
COc1ccccc1CNC(=O)CN1C(=O)CSc2ccc(S(=O)(=O)N(C)C)cc21 | / | ? | / | / | . | /
COc1ccc(C2Nc3ccccc3C(=O)N2c2ccc(Cl)cc2)cc1COc1ccc(NC(C)=O)cc1 (stereo not drawn) | / | ? | / | / | 14.1µM | /
CCN(c1ccccc1C(=O)O)S(=O)(=O)c1ccc2[nH]c(=O)[nH]c2c1 | . | . | . | . | . | .
Cc1occc1C(=O)N1CCCC(CCC(=O)NCc2ccc(F)c(F)c2)C1 (stereo not drawn) | . | ? | . | . | 20.6µM | .
CCC(C)(C)c1ccc(Oc2ccc(N)cc2)cc1 | ? | . | . | . | ? | 16µM
CCn1cc(C(=O)N[C@@H](CCSC)C(=O)NC(C)(C)CO)c(=O)c2cc3c(cc21)OCO3 | . | . | . | . | . | .
O=C(NC(=S)N1CCN(Cc2ccc3c(c2)OCO3)CC1)c1cccc(Br)c1 | . | 16.4µM | . | . | 14.6µM | .
Cc1ccccc1CNC(=O)CN1C(=O)CCCc2ccccc21 | / | . | / | / | . | /

From PubChem
